# Compounds with a hit are over-represented: about 21% of the library has one in this group of screens.
# D3 ag – activates the human D3 dopamine receptor; P35462; D3R DiscoveRx beta-arrestin cells, luminescence, 90 min; max activation, %; hit rate 0.58% among 410,000; in the data active = max activation above about 30%; also: 0% is about no effect
# Target sequence (P35462 whole entry, looked up): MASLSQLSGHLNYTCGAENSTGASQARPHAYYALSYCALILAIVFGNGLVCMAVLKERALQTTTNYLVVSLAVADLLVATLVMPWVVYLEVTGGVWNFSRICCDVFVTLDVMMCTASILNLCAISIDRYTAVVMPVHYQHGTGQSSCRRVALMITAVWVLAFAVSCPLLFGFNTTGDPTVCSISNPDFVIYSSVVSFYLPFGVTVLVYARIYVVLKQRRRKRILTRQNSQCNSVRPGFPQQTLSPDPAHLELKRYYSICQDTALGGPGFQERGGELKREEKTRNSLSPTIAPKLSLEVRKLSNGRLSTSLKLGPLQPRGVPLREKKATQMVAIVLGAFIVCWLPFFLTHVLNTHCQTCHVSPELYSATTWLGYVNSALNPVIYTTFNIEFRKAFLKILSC
#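 Agonist-mode cell screen: cells plated at 1500/well and incubated overnight at 37 °C, then exposed to library compounds for 90 min at 37 °C. Detection reagent was added for 30–60 min at room temperature, and luminescence was read.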
# TDP1 cell noCPT – qHTS for Inhibitors of human tyrosyl-DNA phosphodiesterase 1 (TDP1): qHTS in cells in absence of CPT; DT40 Tdp1-/- hTDP1 cells, no CPT, ATP luminescence, 48 h; Potency, µM (highest dose often 46.2 µM), inactives show at the top dose activity change, negative = growth inhibition, actives largely listed as inhibitors; hit rate 15% among 420,000; also: potency is read from the fitted curve at half-maximal effect; % is scaled to controls: 0 for no effect and ±100 for the full control effect; nearly all actives have a fitted effect of over 55% in size
#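 DT40 Tdp1-/-;hTDP1 cells, no CPT (DMSO vehicle only), 400 cells/well; compounds pin-transferred; ≥48 hr, 37 °C; CellTiter-Glo 30 min RT dark, luminescence read.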
# IL-1B inflam inh – blocks inflammasome-driven IL-1 beta release; AID 743279; THP-1 LPS/ATP IL-1B secretion, AlphaLISA, 16 h; stronger effect = lower value; activity change, % at 57.5 µM; hit rate 4.7% among 360,000; in the data active = activity change below about -50%; inconclusive = mostly about -30% to -49%; also: % is scaled to controls: 0 for no effect and ±100 for the full control effect
#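 Secreted IL-1B measured by AlphaLISA bead assay after 16 h compound exposure of THP-1 cells; compounds (final up to 57.5 uM) added 1 h before LPS (250 ng/mL) and ATP (1.25 mM) stimulation; lower signal means less secretion.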
# ClpP mod – qHTS Assay for Activators of ClpP. ATP-dependent Clp protease proteolytic subunit (Bacillus subtilis (strain 168)), P80244. purified B. subtilis ClpP, FRET peptide cleavage, 20 min. Potency, µM (series often up to 57.5 µM), without a hit: at the highest dose activity change, negative = active. hit rate 1.9% among 340,000. AID 651965, 2013; active = well fitted falling curve with a large enough effect; inconclusive = small, poorly fitted or top-dose-only effect; inactive = no such curve, though single readings can be large or run the other way; also: potency is read from the fitted curve at half-maximal effect; the source files actives as falling curves though it sought activators and does not explain the sign; nearly all actives have a fitted effect of over 65% in size
# Target sequence (P80244 whole entry, looked up): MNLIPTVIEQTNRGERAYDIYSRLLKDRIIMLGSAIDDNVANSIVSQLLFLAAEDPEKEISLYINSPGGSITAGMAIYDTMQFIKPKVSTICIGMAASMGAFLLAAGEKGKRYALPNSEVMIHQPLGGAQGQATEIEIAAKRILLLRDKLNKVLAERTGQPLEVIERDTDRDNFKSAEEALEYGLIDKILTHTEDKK
#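 FRET quenching reversal measured ClpP activation: 10 microg/mL B. subtilis ClpP at pH 8 with the FRET-FV decapeptide, read at 430 nm after 320 nm excitation. The 20-min minus 0-min signal was scaled between DMSO/no-enzyme wells and ADEP (5.8 microM final).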
# DT40 TDP1 CPT – DT40-hTDP1 cell growth loss with CPT; hit rate 12% among 420,000; chicken DT40 Tdp1-/-;hTDP1 cells + 20 nM CPT, ATP luminescence, 48 h; Potency, µM (highest dose often 46.2 µM), for the others: top-dose activity change, negative = growth inhibition, hits mostly inhibitors; AID 686979; also: potency is read from the fitted curve at half-maximal effect; % is scaled to controls: 0 for no effect and ±100 for the full control effect; nearly all actives have a fitted effect of over 55% in size
#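 Chicken DT40 Tdp1-/- cells complemented with human TDP1, 400 cells/well, exposed to compounds plus 20 nM camptothecin for at least 48 h at 37 C; viability read as ATP content by CellTiter-Glo luminescence.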
# DRD3 antagonist – D3 dopamine receptor (human) antagonism; P35462; D3R cells, DiscoveRx beta-arrestin luminescence, antagonist mode; stronger effect = lower value; max response, negative = inhibition, %; hit rate 2.5% among 360,000; in the data active = max response below about -50%; inconclusive = no clear call, values can overlap the other calls; also: % is scaled to controls: 0 for no effect and ±100 for the full control effect
#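 Cells plated overnight at 1500 cells/well, then exposed to library compounds with dopamine controls for 90 minutes at 37 degrees C. DiscoveRx reagent added for 30–60 minutes at room temperature; luminescence read, quantitative HTS format.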
# Numbers without * were called inactive; ? = inconclusive; . = not tested or not shown. Unless noted, calls follow the shape of the dose curve; as a rule, active = well fitted inhibition curve with a large enough effect; inconclusive = small, poorly fitted or top-dose-only effect; inactive = flat fitted curve, though single readings scatter.
SMILES,D3 ag,TDP1 cell noCPT,IL-1B inflam inh,ClpP mod,DT40 TDP1 CPT,DRD3 antagonist
Cc1cccc(C(=O)OCC(=O)Nc2c(C)n(C)n(-c3ccccc3)c2=O)c1,-9.4,2.3%,-4.2,-4.2%,-10.4%,-11.1
O=S(=O)(c1cccc(C(F)(F)F)c1)N1CCCC1c1cccnc1 (centres undefined),0.9,?,.,.,-3.3%,12.1
Cc1cn([C@H]2C[C@H](O)[C@@H](CCC(=O)NCC3CCCO3)O2)c(=O)[nH]c1=O (some centres undefined),11.2,-9.3%,39.7,1.0%,-7.7%,0.0
O=C1[C@@H]2CSC(c3ccc(F)cc3)N2C(=O)N1c1ccc(Cl)cc1 (some centres undefined),-0.2,-2.0%,.,-0.1%,3.0%,.
CCOC(=O)c1c(C)[nH]c(N=Nc2ccccc2)c1C,-0.2,23.1µM*,-3.1,-22.5%,?,-18.8
O=C(Nc1ccc(N2CCOCC2)c2nonc12)C1CCCC1,-3.6,25.9µM*,-20.6,0.5%,18.4µM*,-12.0
O=c1ccn(Cc2ccccc2)c(SCc2ccccc2)n1,-2.0,?,-13.8,15.8µM*,-4.3%,-10.1
C=CC[C@@H](CC(=O)N(CCO)Cc1ccccc1)C(=O)N[C@@H](COC(=O)[C@@H](CC=C)Cc1ccc(F)cc1)Cc1c[nH]c2ccccc12,-10.6,16.4µM*,-52.0*,1.6%,?,37.9
CC(=O)N1CCC2(CCN(Cc3ccccc3)CC2)CC1,.,-2.8%,.,.,9.6%,.
CCOC(=O)c1sc(=NC(=O)c2ccc(C)cc2)n(C)c1C,5.3,?,74.6,.,1.5%,8.2
COc1ccc(-c2nc(CS(=O)CC(=O)N3CCN(C)CC3)c(C)o2)cc1 (centres undefined),-5.2,24.0%,0.5,-3.2%,-8.9%,-15.2
Oc1ccccc1C(=S)N1CCN(c2cccc(Cl)c2)CC1,-5.8,?,-96.8*,1.9%,23.1µM*,-7.9
CC(NCC1COc2ccccc2O1)C1COc2ccccc2O1 (centres undefined),-22.7,-27.9%,?,.,-6.7%,-63.4*
CCOC(=O)CSc1nc2sc(C)c(C)c2c(=O)n1C,4.1,-24.3%,13.2,0.3%,?,7.3
O=C(Cc1ccc(F)cc1)Nc1cc(S(=O)(=O)N2CCOCC2)ccc1N1CCCCC1,-1.3,23.1µM*,20.1,-1.3%,?,-16.1
CC(=O)Cc1nsc(NC(=O)c2ccc(Br)o2)n1,-2.3,1.64µM*,15.5,-0.7%,?,8.6
O=C(COC(=O)CNS(=O)(=O)c1ccccc1)Nc1ncc(Cl)cc1Cl,0.1,6.51µM*,-16.1,-2.9%,6.4%,-13.3
O=C1C=C(O)c2cccc(O)c2C1=O,-19.2,?,14.5,2.9%,25.9µM*,-27.9
COc1cc(OC)c(N(C)S(=O)(=O)c2cccc(C(=O)Nc3nc(C)cs3)c2)cc1Cl,4.8,?,15.9,-1.9%,16.4µM*,22.2
COc1ccc([C@H]2/C=C\CN(S(=O)(=O)c3cccc4cccnc34)[C@@H](C)C(=O)N2Cc2ccc(F)cc2)cc1,-1.0,14.6µM*,-9.8,0.9%,18.4µM*,9.7
S=C(Nc1ccc(Nc2ccccc2)cc1)Nc1ccccn1,-16.0,6.51µM*,?,.,6.51µM*,-67.0*
Cc1ncc([N+](=O)[O-])n1CCOC(=O)NC(Nc1ccc(F)cc1)C(Cl)(Cl)Cl (centres undefined),0.2,19.2%,2.6,-0.3%,-22.0%,-9.5
COc1ccc(C2c3cc(OC)c(OC)cc3CC(=O)N2c2ccc(C)c(F)c2)cc1 (centres undefined),-2.1,3.66µM*,.,-2.0%,3.26µM*,.
c1cnc2ccc(-n3ccnc3)cc2c1,-8.6,?,-10.7,-1.2%,?,-23.1
COc1ccc(N(CC(=O)Nc2ccc3c(c2)OCO3)S(=O)(=O)c2ccccc2)c(OC)c1,-3.6,18.4µM*,-17.3,-5.9%,20.6µM*,-1.9
SMILES,D3 ag,TDP1 cell noCPT,IL-1B inflam inh,ClpP mod,DT40 TDP1 CPT,DRD3 antagonist
CS(=O)(=O)c1ccc(Cl)c(NC(=O)C2CCCCN2S(=O)(=O)c2ccccc2)c1 (centres undefined),-3.4,?,-19.9,-0.9%,-18.9%,-13.2
O=[N+]([O-])c1ccc(NCCOc2ccccc2Cl)nc1,-2.1,-19.7%,-65.6*,-1.5%,-24.1%,-16.5
Cc1ccccc1Cn1c2ccccc2c2cnn(CC(=O)NC3CCC(C)CC3)c(=O)c21 (centres undefined),-9.6,18.4µM*,.,-1.8%,18.4µM*,.
O=C(CNC(=O)c1ccccc1F)NCCc1ccccc1F,-9.0,16.9%,0.0,1.6%,-3.9%,-19.0
O=C(CN1C(=O)COc2ccc(S(=O)(=O)N3CCCC3)cc21)N1CCN(c2ccccc2F)CC1,2.0,.,.,-0.5%,.,.
COc1cc(C(=S)N2CCOCC2)cc(Br)c1OS(=O)(=O)c1ccccc1,8.0,?,14.4,0.6%,?,13.5
Cc1ccc(CC(C)(O)CC(C)(O)Cc2ccc(C)cc2)cc1 (centres undefined),1.0,18.4µM*,-3.1,-7.4%,20.6µM*,1.4
O=C(NCCc1ccccc1)c1ccc(S(=O)(=O)N2CCCC2)cc1,-1.7,-23.7%,4.3,-2.5%,-1.1%,-2.8
Cc1ccc(N(CC(=O)NCc2ccccc2)C(=O)CCC(=O)Nc2ccccn2)cc1,-3.1,0.8%,6.0,.,-1.2%,9.9
CCOC(=O)C1CCCN(C(=O)Cc2ccc(OC)c(OC)c2)CC1 (centres undefined),2.5,?,40.7,0.4%,-14.3%,29.1
O=C(O)c1ccc(/C=C2/SC(=S)N(Cc3ccccc3)C2=O)cc1,2.5,18.2%,20.2,1.3%,-23.5%,2.1
O=C1COc2ccc(S(=O)(=O)Nc3ccc(F)cc3)cc2N1,7.9,5.4%,31.3,-1.6%,-0.7%,11.7
CCN(CC)S(=O)(=O)c1ccc(N2CCCC2)c(NC(=O)Cc2ccccc2)c1,-2.4,14.6µM*,0.0,0.1%,?,-7.4
Brc1ccc(C2Nc3cccc4cccc(c34)N2)o1,-8.9,18.4µM*,-77.3*,-17.9%,20.6µM*,-15.2
CCc1ccccc1NC(=O)Cn1c(=O)n(Cc2ccco2)c(=O)c2sc3ccccc3c21,-5.6,-16.7%,.,-16.5%,-5.5%,.
Cn1c(=O)c(-c2cc(=O)[nH][nH]2)c(O)c2ccccc21,2.1,-20.3%,15.9,.,-7.3%,0.0
CCn1c(/C=C/c2c(C)n(CC)c3ccccc23)nc2ccccc2c1=O,35.3*,?,28.6,0.3%,?,57.1

# Compound activity (PubChem BioAssay)
